PAFAH2 FP inh: PAFAH2 (human) inhibition | Q99487 | recombinant PAFAH2, FP-rhodamine activity probe, fluorescence polarization | inhibition, % at 3.39 µM | 340,000 compounds, 0.99% hits;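 active means inhibition above the mean over all tested compounds plus 3 SD, cut at about 30% in these data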;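 further: inhibitors block probe labeling of enzyme so polarization drops; 0% = enzyme with DMSO and 100% = wells lacking PAFAH2 protein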
PAFAH1B2 inh: PAFAH1B2 (human) inhibition; inhibition, % at 3.39 µM; 340,000 compounds, 1.2% hits; recombinant PAFAH1B2, FP-rhodamine activity probe, fluorescence polarization;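 active means inhibition above the mean of all tested compounds plus 3 SD, cut at about 24% in these data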;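 further: 0% = enzyme with DMSO and 100% = wells lacking PAFAH1B2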
Target sequence (P68402 whole entry, looked up): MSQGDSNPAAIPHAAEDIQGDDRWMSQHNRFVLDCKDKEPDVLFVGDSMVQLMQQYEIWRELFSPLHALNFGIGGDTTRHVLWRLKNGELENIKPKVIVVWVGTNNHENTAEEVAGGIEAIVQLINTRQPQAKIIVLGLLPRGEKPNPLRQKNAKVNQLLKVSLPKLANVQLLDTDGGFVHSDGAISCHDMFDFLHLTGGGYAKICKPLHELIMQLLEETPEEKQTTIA
pPAFAH inh: pPAFAH (human) enzyme inhibition; Q13093; recombinant pPAFAH, FP-rhodamine probe fluorescence polarization; inhibition, % at 3.39 µM; 330,000 compounds, 1.5% hits;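 active means inhibition above the mean inhibition across the screen plus 3 SD, cut at about 25% in these data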;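 further: inhibitors block binding of the rhodamine activity-based probe so polarization drops; 0% = enzyme with DMSO and 100% = wells lacking pPAFAH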
Target sequence (Q13093 whole entry, looked up): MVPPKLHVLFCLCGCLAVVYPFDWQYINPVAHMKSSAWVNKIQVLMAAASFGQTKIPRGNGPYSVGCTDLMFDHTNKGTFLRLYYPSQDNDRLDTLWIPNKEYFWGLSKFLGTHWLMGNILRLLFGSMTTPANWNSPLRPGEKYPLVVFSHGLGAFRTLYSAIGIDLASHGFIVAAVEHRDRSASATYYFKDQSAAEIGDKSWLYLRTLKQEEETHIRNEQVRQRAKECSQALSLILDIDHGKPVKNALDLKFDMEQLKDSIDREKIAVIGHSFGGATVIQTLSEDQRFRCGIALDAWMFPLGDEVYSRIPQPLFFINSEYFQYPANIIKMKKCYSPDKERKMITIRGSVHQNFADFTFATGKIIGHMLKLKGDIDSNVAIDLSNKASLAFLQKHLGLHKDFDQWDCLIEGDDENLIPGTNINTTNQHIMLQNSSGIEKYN
TCR-CD3 inh: blocks the human TCR-CD3 interaction; TAMRA-labeled TCR probe fluorescence, biochemical; inhibition, % at 9.4 µM; 360,000 compounds, 0.37% hits; AID 651800;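 further: recombinant mutant TCR 2C K166C tagged with TAMRA read by polarization; 0% = receptor in buffer alone and 100% = receptor with positive control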
PAFAH1B3 FP inh: blocks human PAF acetylhydrolase 1B catalytic subunit 3; 340,000 compounds, 0.28% hits; recombinant PAFAH1B3, FP-rhodamine probe, fluorescence polarization; inhibition, % at 3.39 µM; Q15102; AID 492972;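 active means inhibition above the screen-wide average of all tested compounds plus 3 SD, cut at about 25% in these data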;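 further: 0% = enzyme with DMSO only and 100% = wells lacking PAFAH1B3 protein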
BSA probe FL: BSA probe counter-screen for TCR-CD3 inhibitors | shares compounds with TCR-CD3 inh | 1,200 compounds, 10% hits | TAMRA-labeled BSA probe fluorescence counterscreen | inhibition, % at 9.4 µM; in the data active means inhibition above about 23%;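 further: 0% = buffer low control and 100% = reference high control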
TCR-CD3 conf: confirmation of human TCR-CD3 interaction inhibitors. AID 652036. shares compounds with TCR-CD3 inh. inhibition, % at 9.4 µM. TAMRA-labeled TCR probe fluorescence binding assay. 1,200 compounds, 48% hits
* = called active by the depositor; . = no result shown. An excerpt weighted towards active compounds, which were near 2.7% of everything screened. Unless noted, no stated cut-off is given here; in the data, active means inhibition above about 19%; inactive means the rest.

SMILES	PAFAH2 FP inh	PAFAH1B2 inh	pPAFAH inh	TCR-CD3 inh	PAFAH1B3 FP inh	BSA probe FL	TCR-CD3 conf
O=C(N[C@H](c1cccc(Br)c1)[C@@H]1CCCC=C1c1ccccc1)C(F)(F)F	.	.	.	0.3	.	.	.
COc1ccncc1-c1ccccc1C1=CC(=O)CC(C)(C)C1=O	.	.	.	-0.9	.	.	.
COc1cccc(OC)c1C(=O)NC(=S)Nc1cc(-c2nc3ccccc3[nH]2)ccc1Cl	-93.6	-45.8	-38.5	60.0*	-76.5	19.1	17.5
O=C1CNC(=S)N1CCc1ccc(O)c(O)c1	.	.	7.6	31.0*	.	-11.8	26.7*
O=C(NCCc1cccc(Cl)c1)c1ccc(Cl)c([N+](=O)[O-])c1	11.8	-0.7	6.4	30.4*	-2.9	3.1	0.7
COc1cccc2c1C(=O)c1c(O)c3c(c(O)c1C2=O)C[C@](O)(C(C)=O)C[C@H]3O[C@@H]1C[C@@H](N)[C@@H](O)[C@@H](C)O1	51.0*	48.6*	56.9*	163.2*	43.2*	179.4*	147.7*
Cc1cc(N2CCN(CC(C)(C)O)C[C@H]2C)ccc1N1CCN(Cc2ccccc2)[C@H](C)C1	.	.	.	-8.6	.	.	.
CC(C)(C)C(=O)Nc1ccc(C(=O)N/N=C/c2ccccc2OC(=O)c2ccc(Cl)cc2)cc1	-86.2	-5.8	-10.7	25.5*	-16.9	24.8*	42.9*
CCc1nc2ccc(C(=O)NCCCn3ccnc3)cn2c1N(C)C(=O)c1cccc(OC)c1	.	.	.	-2.3	.	.	.
CC(=O)NNC(=O)CCn1nnc2ccccc21	-2.5	-1.3	6.7	4.5	5.6	.	.
COc1ccc(S(=O)(=O)N2CCOC2CNC(=O)C(=O)NCc2ccc3c(c2)OCO3)cc1C (stereo unspecified)	.	.	.	0.2	.	.	.
COc1ccc(C2CC(c3ccccc3)=NN2c2ccc(S(N)(=O)=O)cc2)cc1OC (stereo unspecified)	6.9	0.5	5.4	-0.1	1.8	.	.
CC(=O)NNC(=O)c1sc(=S)n2c1[nH]c(=O)c1sccc12	20.3	5.8	33.4*	29.0*	16.6	-2.2	8.6
COc1ccc(C(=O)NCC(c2ccc3c(c2)OCO3)N2CCN(c3ccc(OC)cc3)CC2)cc1 (stereo unspecified)	5.1	0.4	-2.9	23.6*	5.6	5.7	4.7
CCOc1cc(/C=N\NC(=O)c2ccc(NC(=O)C(C)(C)C)cc2)ccc1OC(=O)c1cccc(C)c1	-19.7	0.8	-37.3	62.1*	-3.0	36.0*	82.3*
O=C(CCCN1C(=O)c2cccnc2C1=O)Nc1ccc(F)cc1Cl	0.1	1.7	5.2	-1.3	12.6	.	.
COc1cc(C(=O)OCC(=O)N2CCCC2=O)cc(OC)c1C	13.9	0.3	8.4	43.4*	2.4	5.3	2.9
COC(=O)c1ccccc1NC(=S)NC(=O)c1ccc2c(c1)OCO2	-7.5	2.8	.	44.8*	-14.8	-1.3	-1.1
CC(=O)N(/N=C1\Sc2ccccc2C1=O)c1ccc(C)cc1C	-5.1	1.1	22.3	-7.9	22.4	.	.
O=C(CCC(=O)Nc1cccc(Cl)c1)N/N=C/c1cc([N+](=O)[O-])ccc1O	0.6	11.8	6.9	28.5*	13.2	-1.8	40.9*
Cc1cc(Cl)ccc1C(O)c1ncc(-c2cccc(C(F)(F)F)c2)[nH]1 (stereo unspecified)	.	.	.	-6.8	.	.	.
O=C1NC(=Nc2ccc(O)cc2)S/C1=C/c1ccco1	2.7	0.9	6.0	-11.2	-2.9	.	.
O=C(CCc1ccc(S(=O)(=O)N2CCOCC2)cc1)Nc1cc(Cl)ccc1N1CCOCC1	-3.7	-1.1	7.6	20.6*	-1.8	5.7	3.5
Oc1ccc(/C=N/NC(=S)Nc2cccnc2)c(O)c1O	21.6	9.2	.	82.7*	17.2	-12.3	55.8*
COc1ccc(-c2nn(-c3ccccc3)cc2/C=N/NC(=O)c2cccc(S(=O)(=O)Nc3ccccc3OC)c2)cc1	-80.9	-3.0	-21.7	41.1*	-14.4	31.8*	45.8*
SMILES	PAFAH2 FP inh	PAFAH1B2 inh	pPAFAH inh	TCR-CD3 inh	PAFAH1B3 FP inh	BSA probe FL	TCR-CD3 conf
Clc1ccc2c(SCC3CO3)c3ccccc3nc2c1 (stereo unspecified)	0.3	2.9	.	-5.7	9.5	.	.
CCCSc1nnc(NC(=O)CSc2sc3c(O)cc(=O)[nH]c3c2C#N)s1	37.5*	15.9	42.8*	30.8*	14.7	-18.4	12.2
O=C(COC(=O)Cc1cccs1)Nc1ccc(OC(F)(F)F)cc1	6.1	2.6	18.0	62.0*	-6.8	2.3	2.2
COc1ccc(OC)c(N2C(=NC(=O)C3CCCCC3)SC3CS(=O)(=O)CC32)c1 (stereo unspecified)	9.7	-1.4	0.4	41.4*	6.9	-1.4	4.3
O=C1c2cccnc2C(=O)N1CO	0.1	0.2	5.0	-3.4	-5.7	.	.
COC(=O)CC1(C(=O)OC)Nc2cc(Cl)c(Cl)cc2S(=O)(=O)N1O (stereo unspecified)	.	.	.	38.2*	.	-0.4	28.9*
CN(c1ccc(NC(=O)CCc2cn(Cc3ccc(Br)cc3)c3ccccc23)cc1)c1ccccn1	.	.	.	-8.9	.	.	.
Cc1c(Nc2nc3ccccc3n3cnnc23)cccc1[N+](=O)[O-]	4.0	2.5	0.5	1.9	2.7	.	.
O=C(CSc1nc2ccccc2s1)N/N=C/c1cc([N+](=O)[O-])ccc1O	5.6	8.4	8.6	33.8*	7.7	-11.3	31.1*
Cc1nnc(NC(=O)CSc2nnc(CC(=O)Nc3ccccc3F)n2C)s1	3.3	1.0	-3.8	65.7*	5.5	2.1	2.7
C/C(=C\C(=O)c1ccc(Br)cc1)NNC(=O)c1ccccc1	9.5	6.3	0.3	18.9	8.9	.	.
Cc1cc(=O)oc2cc(OCC(=O)N/N=C/c3cc([N+](=O)[O-])ccc3O)ccc12	-12.6	2.9	-0.1	48.0*	16.8	-14.3	50.9*
CCN(CC)S(=O)(=O)c1ccc(C(=O)NCc2ccc3c(c2)cc(C)n3C)cc1	2.6	5.2	9.9	73.9*	10.1	-5.0	-0.8
O=C(Cc1ccc2c(c1)OCCO2)c1c(O)cc(O)cc1O	3.9	7.8	10.9	2.7	5.2	.	.
C/C(=N\NC(=O)CCc1ccccc1)C1C(=O)c2ccccc2C1=O	15.6	6.6	12.2	19.4*	22.3	-6.1	5.1
O=C(COC(=O)C1CCCC1)NCc1ccc(Cl)cc1	19.3	9.8	13.1	6.1	-2.6	.	.
CCN(CC)c1ccc(C(=C2C=CC(=[N+](CC)CC)C=C2)c2ccc(N(CC)CC)cc2)cc1	3.0	4.9	.	39.3*	-1.1	39.6*	39.9*
COc1ccc(S(=O)(=O)NCc2ccc3c(c2)cc(C)n3C)cc1	18.9	5.5	12.8	35.0*	-0.6	24.7*	27.7*
Nc1cc2cccnc2cc1Cl	43.9*	21.2	.	19.2*	36.9*	-3.8	3.6
Cc1cc2cc(CNC(=O)C(C)Oc3ccccc3)ccc2n1C (stereo unspecified)	3.5	1.6	7.2	44.9*	7.2	3.9	4.1
Cc1ccc(C)c(N(CC(=O)Nc2ccc(-c3nc4ccc(C)cc4s3)cc2)S(C)(=O)=O)c1	-3.5	-1.6	-2.9	19.8*	4.8	8.8	14.6
Cc1ccc(C(=O)OCC(=O)c2ccc(CC(=O)N3CCOCC3)s2)c(C)c1	6.5	-0.7	.	10.2	5.1	.	.

Source: PubChem (The Scripps Research Institute Molecular Screening Center)
